Assay [1] can be described thus: qHTS assay to identify small molecule agonists of the TGF-beta/Smad signaling pathway (AID 1346859; active means well fitted activation curve with a large enough effect in the signal ratio in the repeat runs, not every such curve was filed as active; the % refers to the signal ratio; further: series mostly up to about 77 µM). The method, boiled down:
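Screening used HEK 293T SBE-bla cells at 4,000/well. Test agents: 5 hr, 37 C. Detection: FRET substrate, 2 hr RT, then excitation 405 nm with emissions at 460 and 530 nm.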

Assay [2] addresses Thyrotropin-releasing hormone receptor (Homo sapiens) (UniProt P34981). Nature of the assay: qHTS assay to identify small molecule antagonists of the thyrotropin-releasing hormone receptor (TRHR) signaling pathway (AID 1346877; active means well fitted inhibition curve with a large enough effect in the repeat runs, not every such curve was filed as active; further: series mostly up to about 51 µM). In outline: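 Human TRHR in HEK293 cells; inhibition of the intracellular calcium rise triggered by 1 nM TRH was followed by fluorescence over 3 min. Compounds were run at 15 concentrations, three replicates each.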
(In general: Quantitative high-throughput screening tests each substance at several concentrations.)

For assay [3] the target is unchanged. The assay can be described thus: qHTS assay to identify small molecule agonists of the thyrotropin-releasing hormone receptor (TRHR) signaling pathway (AID 1346891; calls by dose curve; further: series mostly up to about 58 µM). The method, boiled down: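 Readout was intracellular calcium fluorescence in TRHR-Hek293 cells. Cells were incubated 18 h, dye-loaded 2 h at 37 °C, and treated with compound in agonist mode.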
Assay [4] can be described thus: Human pregnane X receptor (PXR) small molecule agonists, qHTS cell viability counter screen (AID 1346977). Further: nearly all actives have a fitted effect of over 50% in size. The method, boiled down:
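In each well, the PXR reporter HepG2 line was checked for viability: CellTiter-Fluor reagent added 23hr post-dosing, fluorescence read after 1hr incubation at 37C.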

Assay [5] in a line: Caspase-3/7 induction in HepG2 cells by small molecules, qHTS assay (AID 1346978). Further: nearly all actives have a fitted effect of over 15% in size. In outline: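 Caspase-3/7 induction was measured by Caspase-Glo 3/7 luminescence (30 min, room temperature) after a 17 hr compound exposure of wild-type HepG2 cells seeded at 2,000 per well and pre-incubated 5 hr.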
Assay [6] is described as follows: Caspase-3/7 induction in CHO-K1 cells by small molecules, qHTS cell viability counter screen (AID 1346979). Further: nearly all actives have a fitted effect of over 35% in size. The method, boiled down:
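Following a 5hr settling period, CHO-K1 cells at 1,500 per well received DMSO-dissolved compounds. Cell viability was quantified 16hr later by CellTiter-Fluor fluorescence, measured after 1hr with reagent at 37C.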

Assay [7] is described as follows: Caspase-3/7 induction in CHO-K1 cells by small molecules, qHTS assay (AID 1346980). Further: nearly all actives have a fitted effect of over 15% in size. In outline:
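Luminescent Caspase-Glo 3/7 read (30min, room temperature) quantified apoptosis induction. Cells were wild-type CHO-K1, treated with compound for 17hr at 37 C and 5% CO2.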

Assay [8] can be described thus: Caspase-3/7 induction in HepG2 cells by small molecules, qHTS cell viability counter screen (AID 1346981). Further: series mostly up to about 92 µM; nearly all actives have a fitted effect of over 30% in size. The method, boiled down:
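The parent HepG2 line is plated at 2,000 cells per well and rested 5 hr before compound pinning from DMSO stocks. Following a 16-hr treatment at 37 C, a fluorogenic live-cell substrate (CellTiter-Fluor) reports viability after 1 hr.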

Assay [9] addresses Nuclear receptor subfamily 1 group I member 2 (Homo sapiens) (UniProt O75469). Nature of the assay: Human pregnane X receptor (PXR) small molecule agonists, qHTS assay (AID 1346982). Further: nearly all actives have a fitted effect of over 35% in size. Further: potency means the concentration at half of the fitted maximal effect. In outline: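 After plating in 5% charcoal-stripped FBS and a 5 hr rest, PXR-Luc HepG2 cells received compounds in DMSO. Following 24 hr at 37 C, ONE-Glo was added and light output read.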
The target in assay [10] is Nuclear receptor subfamily 1 group I member 2 (Rattus norvegicus) (UniProt Q9R1A7). Nature of the assay: Rat pregnane X receptor (rPXR) activation by small molecules, qHTS assay (AID 1346983). Further: nearly all actives have a fitted effect of over 20% in size. To be noted: rPXR luciferase reporter cells, One-Glo luminescence, 24 h; max activation: stronger effect = higher value. In outline:
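Luminescent readout (One-Glo luciferase, 30 min room temperature) followed 24 hr compound treatment at 37 C of rPXR cells plated 2,000 per well and preincubated 5hr; qHTS format with compounds delivered in DMSO.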

Assay [11] addresses Nuclear receptor subfamily 1 group I member 2 (Homo sapiens) (UniProt O75469). Nature of the assay: CYP3A4 induction through human pregnane X receptor (PXR) by small molecules, qHTS assay (AID 1346984). Further: nearly all actives have a fitted effect of over 40% in size. The method, boiled down: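 Human PXR activation is tracked via CYP3A4 promoter-luciferase in DPX-2 (HepG2) cells. Compounds treat cells for 24hr at 37C, and luminescence is read after One-Glo.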

For assay [12] the target is unchanged. The assay can be described thus: Human pregnane X receptor (PXR) activation by small molecules, qHTS assay (AID 1346985). Further: nearly all actives have a fitted effect of over 40% in size. The method, boiled down: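 DPX-2 cells (HepG2 co-transfected with a PXR response element and a CYP3A4-promoter luciferase construct) were seeded at 2,000 per well, rested 5 hr at 37C, then exposed to DMSO-dissolved compounds for 24 hr. Activation was read as luciferase luminescence.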

For assay [13], the target named is Cytochrome P450 2D6 (Homo sapiens) (UniProt P10635). Nature of the assay: Cytochrome P450 Family 2 Subfamily D Member 6 (CYP2D6) small molecule antagonists: luciferase reporter qHTS assay (AID 1671196). Further: nearly all actives have a fitted effect of over 50% in size. Further: potency means the concentration at half of the fitted maximal effect. On activity change, negative = inhibition: series mostly up to about 120 µM. In outline: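 Quantitative HTS of Tox21 chemicals against CYP2D6 using a luminescent proluciferin substrate. After NADPH addition, 1 h room-temperature reaction; luminescence recorded 20 min post detection reagent.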
Chain of Cytochrome P450 2D6 (Homo sapiens) (P10635 whole entry, looked up): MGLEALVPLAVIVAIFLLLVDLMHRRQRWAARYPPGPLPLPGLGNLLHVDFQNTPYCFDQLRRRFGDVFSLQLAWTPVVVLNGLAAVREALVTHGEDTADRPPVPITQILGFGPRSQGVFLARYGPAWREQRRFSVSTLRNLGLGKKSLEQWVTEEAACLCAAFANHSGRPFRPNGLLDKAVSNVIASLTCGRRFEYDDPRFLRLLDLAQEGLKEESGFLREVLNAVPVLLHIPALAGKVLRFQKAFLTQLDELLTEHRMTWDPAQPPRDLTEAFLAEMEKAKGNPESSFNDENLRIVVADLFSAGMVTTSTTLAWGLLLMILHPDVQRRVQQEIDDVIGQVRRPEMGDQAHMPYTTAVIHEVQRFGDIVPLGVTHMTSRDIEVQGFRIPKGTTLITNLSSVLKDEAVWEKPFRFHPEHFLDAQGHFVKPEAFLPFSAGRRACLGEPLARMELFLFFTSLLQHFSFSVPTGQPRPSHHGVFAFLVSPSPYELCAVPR
On the technique in general: A reporter such as luciferase makes a cellular process visible.

Assay [14] addresses Cytochrome P450 2C19 (Homo sapiens) (UniProt P33261). The assay can be described thus: Cytochrome P450 Family 2 Subfamily C Member 19 (CYP2C19) small molecule antagonists: luciferase reporter qHTS assay (AID 1671197). Further: nearly all actives have a fitted effect of over 65% in size. Further: potency means the concentration at half of the fitted maximal effect. On activity change, negative = inhibition: series mostly up to about 120 µM. The method, boiled down: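 Light output is proportional to CYP2C19 activity: proluciferin substrate is converted to luciferin, then detected by a luciferin detection reagent that also stops the 1 h, 37C NADPH-driven reaction. Ketoconazole serves as positive control.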

Assay [15] addresses Cytochrome P450 2C9 (Homo sapiens) (UniProt P11712). Nature of the assay: Cytochrome P450 Family 2 Subfamily C Member 9 (CYP2C9) small molecule antagonists: luciferase reporter qHTS assay (AID 1671198). Further: nearly all actives have a fitted effect of over 50% in size. Further: potency means the concentration at half of the fitted maximal effect. On activity change, negative = inhibition: series mostly up to about 120 µM. In outline:
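Enzyme-substrate mix preincubated with compound 10 min at room temperature; reaction started with NADPH regeneration solution, 1 h 37C. Luminescent luciferin product read after 20 min detection reagent.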

Assay [16] concerns the target Cytochrome P450 1A2 (Homo sapiens) (UniProt P05177). Nature of the assay: Cytochrome P450 Family 1 Subfamily A Member 2 (CYP1A2) small molecule antagonists: luciferase reporter qHTS assay (AID 1671199). Further: nearly all actives have a fitted effect of over 50% in size. Further: potency means the concentration at half of the fitted maximal effect. On activity change, negative = inhibition: series mostly up to about 120 µM. In outline: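 Quantitative high-throughput format using the P450-Glo CYP1A2 system. Reaction initiated by NADPH regeneration solution, 1 h at room temperature, then stopped with detection reagent; luminescence measured 20 min later.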

Assay [17] addresses Voltage-gated inwardly rectifying potassium channel KCNH2 (Homo sapiens) (UniProt Q12809). The assay can be described thus: Human Ether-a-go-go-Related Gene (hERG) channel small molecule antagonists: fluorescence cell-based qHTS assay (AID 1671200). Further: nearly all actives have a fitted effect of over 50% in size. Further: potency means the concentration at half of the fitted maximal effect.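 On activity change, negative = inhibition: hERG-expressing U2OS cells given a thallium stimulus after FluxOR II dye loading; series mostly up to about 77 µM.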 In outline:
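In this thallium-flux screen, overnight-cultured U2OS cells bearing the channel are dye-loaded in darkness for an hour, rested 10 min at room temperature, and then monitored kinetically at 480/540 nm for two minutes post-stimulus.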
On the technique in general: hERG is a cardiac potassium channel; its block is linked to QT prolongation.

In assay [18] the target is Cytochrome P450 3A4 (Homo sapiens) (UniProt P08684). The assay can be described thus: Cytochrome P450 Family 3 Subfamily A Member 4 (CYP3A4) small molecule antagonists: luciferase reporter qHTS assay (AID 1671201). In outline: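 CYP3A4 activity was followed with a P450-Glo proluciferin substrate. Test compounds in DMSO were preincubated 10 min; NADPH regeneration then ran 1 h, and light output was read 20 min after detection reagent.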
Chain of Cytochrome P450 3A4 (Homo sapiens) (P08684 whole entry, looked up): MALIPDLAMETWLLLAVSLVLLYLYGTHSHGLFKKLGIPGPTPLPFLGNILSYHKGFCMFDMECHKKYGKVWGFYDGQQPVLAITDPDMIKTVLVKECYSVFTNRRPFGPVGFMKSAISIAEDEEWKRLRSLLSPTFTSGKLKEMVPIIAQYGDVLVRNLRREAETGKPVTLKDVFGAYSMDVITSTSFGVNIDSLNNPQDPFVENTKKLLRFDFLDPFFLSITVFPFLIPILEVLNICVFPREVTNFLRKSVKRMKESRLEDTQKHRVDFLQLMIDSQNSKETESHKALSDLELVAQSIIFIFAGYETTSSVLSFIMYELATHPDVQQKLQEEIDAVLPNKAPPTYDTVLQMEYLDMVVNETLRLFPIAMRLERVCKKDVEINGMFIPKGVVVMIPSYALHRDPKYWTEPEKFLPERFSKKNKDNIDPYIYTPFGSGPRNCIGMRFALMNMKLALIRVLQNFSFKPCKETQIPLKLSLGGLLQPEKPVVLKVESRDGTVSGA

Values without a mark were called inactive. Records with an inconclusive call do not appear. Calls of active or inactive are those of the source. Unless noted, the call rests on the fitted dose curve; in most records, active means well fitted curve in the direction sought with a large enough effect in the repeat runs; inconclusive means weak or mixed curves; inactive means no such curve, though single readings can be large; an effect the other way counts as inactive or inconclusive.
On the % scale 0 is the no-effect control and ±100 the full control effect.

Chain of Cytochrome P450 2C19 (Homo sapiens) (P33261 whole entry, looked up): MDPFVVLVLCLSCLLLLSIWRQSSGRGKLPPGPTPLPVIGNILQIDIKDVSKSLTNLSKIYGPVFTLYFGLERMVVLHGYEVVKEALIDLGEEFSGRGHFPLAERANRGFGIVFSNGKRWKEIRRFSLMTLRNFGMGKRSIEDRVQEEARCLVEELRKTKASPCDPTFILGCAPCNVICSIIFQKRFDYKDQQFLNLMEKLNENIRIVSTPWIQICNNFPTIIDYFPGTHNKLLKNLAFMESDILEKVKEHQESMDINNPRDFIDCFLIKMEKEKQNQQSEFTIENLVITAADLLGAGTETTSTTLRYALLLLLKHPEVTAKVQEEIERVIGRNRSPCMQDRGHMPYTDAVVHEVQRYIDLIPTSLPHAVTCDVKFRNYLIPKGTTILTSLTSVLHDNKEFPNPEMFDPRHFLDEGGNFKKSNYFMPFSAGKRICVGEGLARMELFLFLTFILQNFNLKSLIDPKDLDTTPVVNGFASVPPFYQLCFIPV
Chain of Nuclear receptor subfamily 1 group I member 2 (Homo sapiens) (O75469 whole entry, looked up): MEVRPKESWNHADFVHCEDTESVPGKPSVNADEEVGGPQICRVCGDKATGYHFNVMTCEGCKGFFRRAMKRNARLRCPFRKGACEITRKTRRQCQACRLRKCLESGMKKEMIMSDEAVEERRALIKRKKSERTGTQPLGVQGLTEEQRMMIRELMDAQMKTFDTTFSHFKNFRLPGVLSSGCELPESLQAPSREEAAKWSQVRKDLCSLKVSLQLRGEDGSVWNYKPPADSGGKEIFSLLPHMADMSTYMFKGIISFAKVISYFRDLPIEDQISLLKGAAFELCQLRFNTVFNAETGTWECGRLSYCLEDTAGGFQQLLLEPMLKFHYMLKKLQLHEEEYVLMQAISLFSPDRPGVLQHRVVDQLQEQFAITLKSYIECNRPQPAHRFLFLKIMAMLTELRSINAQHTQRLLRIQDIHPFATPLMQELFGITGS
Chain of Voltage-gated inwardly rectifying potassium channel KCNH2 (Homo sapiens) (Q12809 whole entry, looked up): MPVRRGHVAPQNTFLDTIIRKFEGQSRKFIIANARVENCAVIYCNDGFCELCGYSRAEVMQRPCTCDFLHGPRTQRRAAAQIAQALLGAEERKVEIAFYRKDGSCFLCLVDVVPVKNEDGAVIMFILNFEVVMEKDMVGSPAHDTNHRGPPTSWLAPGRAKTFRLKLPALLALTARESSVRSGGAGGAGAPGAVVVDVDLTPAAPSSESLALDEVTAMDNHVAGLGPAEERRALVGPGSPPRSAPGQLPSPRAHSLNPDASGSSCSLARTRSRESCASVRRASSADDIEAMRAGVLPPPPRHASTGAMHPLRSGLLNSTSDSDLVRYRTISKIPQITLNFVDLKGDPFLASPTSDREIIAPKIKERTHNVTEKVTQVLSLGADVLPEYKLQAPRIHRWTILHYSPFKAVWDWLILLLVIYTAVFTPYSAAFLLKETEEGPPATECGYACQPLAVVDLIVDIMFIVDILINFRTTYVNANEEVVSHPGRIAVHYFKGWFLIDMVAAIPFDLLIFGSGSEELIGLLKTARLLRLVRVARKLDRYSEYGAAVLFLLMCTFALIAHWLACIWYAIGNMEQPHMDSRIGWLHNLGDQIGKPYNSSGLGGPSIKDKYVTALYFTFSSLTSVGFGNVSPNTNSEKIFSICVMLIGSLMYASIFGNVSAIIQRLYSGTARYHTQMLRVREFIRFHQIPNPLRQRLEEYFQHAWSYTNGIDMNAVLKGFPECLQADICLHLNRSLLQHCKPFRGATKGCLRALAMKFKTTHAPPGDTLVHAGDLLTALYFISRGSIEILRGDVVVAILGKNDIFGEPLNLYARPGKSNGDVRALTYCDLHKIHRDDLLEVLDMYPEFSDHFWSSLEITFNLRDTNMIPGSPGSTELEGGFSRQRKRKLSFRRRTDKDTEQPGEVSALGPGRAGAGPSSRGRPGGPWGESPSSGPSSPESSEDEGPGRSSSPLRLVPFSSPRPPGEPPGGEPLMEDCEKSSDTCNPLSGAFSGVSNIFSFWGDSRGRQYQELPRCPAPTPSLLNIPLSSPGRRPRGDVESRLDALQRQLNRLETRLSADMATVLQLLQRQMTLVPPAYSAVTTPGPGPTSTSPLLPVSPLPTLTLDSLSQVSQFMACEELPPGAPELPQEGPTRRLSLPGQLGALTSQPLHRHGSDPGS
Chain of Cytochrome P450 1A2 (Homo sapiens) (P05177 whole entry, looked up): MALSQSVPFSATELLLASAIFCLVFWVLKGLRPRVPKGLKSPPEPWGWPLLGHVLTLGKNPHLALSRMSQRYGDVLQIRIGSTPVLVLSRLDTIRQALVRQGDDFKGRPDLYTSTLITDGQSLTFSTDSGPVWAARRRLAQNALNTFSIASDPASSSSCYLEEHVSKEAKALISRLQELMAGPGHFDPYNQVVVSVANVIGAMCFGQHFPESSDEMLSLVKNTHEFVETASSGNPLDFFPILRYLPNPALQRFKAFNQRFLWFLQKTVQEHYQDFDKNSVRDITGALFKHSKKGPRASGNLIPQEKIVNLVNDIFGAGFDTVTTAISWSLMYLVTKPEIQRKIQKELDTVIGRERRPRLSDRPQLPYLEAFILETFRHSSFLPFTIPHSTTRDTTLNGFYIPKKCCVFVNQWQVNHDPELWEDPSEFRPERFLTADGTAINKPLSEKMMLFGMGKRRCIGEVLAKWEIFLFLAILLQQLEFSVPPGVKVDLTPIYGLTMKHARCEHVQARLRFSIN
Chain of Thyrotropin-releasing hormone receptor (Homo sapiens) (P34981 whole entry, looked up): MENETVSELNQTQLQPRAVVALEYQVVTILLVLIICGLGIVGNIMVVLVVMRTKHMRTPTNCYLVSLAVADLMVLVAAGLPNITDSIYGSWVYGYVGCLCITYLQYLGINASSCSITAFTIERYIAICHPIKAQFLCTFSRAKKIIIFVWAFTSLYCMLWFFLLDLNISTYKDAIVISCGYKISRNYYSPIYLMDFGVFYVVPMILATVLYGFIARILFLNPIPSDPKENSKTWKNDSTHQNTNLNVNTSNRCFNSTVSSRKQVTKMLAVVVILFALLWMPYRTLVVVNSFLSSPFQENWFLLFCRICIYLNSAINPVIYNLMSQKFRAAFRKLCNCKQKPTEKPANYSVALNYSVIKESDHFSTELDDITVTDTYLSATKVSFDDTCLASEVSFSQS
Chain of Cytochrome P450 2C9 (Homo sapiens) (P11712 whole entry, looked up): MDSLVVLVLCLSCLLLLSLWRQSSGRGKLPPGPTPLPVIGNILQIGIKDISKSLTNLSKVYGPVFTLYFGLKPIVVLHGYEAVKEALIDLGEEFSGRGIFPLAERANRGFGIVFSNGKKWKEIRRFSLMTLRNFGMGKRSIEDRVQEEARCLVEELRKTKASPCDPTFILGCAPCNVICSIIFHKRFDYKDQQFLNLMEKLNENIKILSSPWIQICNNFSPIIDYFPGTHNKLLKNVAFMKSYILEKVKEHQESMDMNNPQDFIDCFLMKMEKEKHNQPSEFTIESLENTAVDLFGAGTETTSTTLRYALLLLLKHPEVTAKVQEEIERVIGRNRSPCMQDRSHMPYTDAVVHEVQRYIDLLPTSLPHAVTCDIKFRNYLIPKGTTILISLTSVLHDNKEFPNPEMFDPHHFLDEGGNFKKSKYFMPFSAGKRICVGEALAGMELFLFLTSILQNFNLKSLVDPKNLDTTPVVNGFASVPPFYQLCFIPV
Chain of Nuclear receptor subfamily 1 group I member 2 (Rattus norvegicus) (Q9R1A7 whole entry, looked up): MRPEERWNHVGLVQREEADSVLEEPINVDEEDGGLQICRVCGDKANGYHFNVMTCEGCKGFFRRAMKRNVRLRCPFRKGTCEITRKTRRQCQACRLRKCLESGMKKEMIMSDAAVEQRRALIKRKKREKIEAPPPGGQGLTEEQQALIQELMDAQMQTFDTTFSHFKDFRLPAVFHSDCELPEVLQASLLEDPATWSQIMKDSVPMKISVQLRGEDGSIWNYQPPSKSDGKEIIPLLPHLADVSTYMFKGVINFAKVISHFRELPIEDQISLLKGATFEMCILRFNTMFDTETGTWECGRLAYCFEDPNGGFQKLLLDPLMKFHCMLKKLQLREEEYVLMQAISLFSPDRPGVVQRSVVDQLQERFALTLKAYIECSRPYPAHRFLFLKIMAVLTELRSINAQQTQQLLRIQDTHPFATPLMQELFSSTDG

Regarding `CC(C)(C)C(=O)NCCCC(=O)O`, the call in assay [1], in assay [2], in assay [4], in assay [5], in [7] and in assay [8] was inactive. The molecule was called inactive in assay [11] and in assay [12]. Besides, the Potency entry in assay [3], in assay [6], in assay [9], in assay [13], in [14] and in assay [15] was “inactive” in each case. The Potency result in assay [16] is “inactive”. The max activation in [10] was -1.4%.
As to `Cc1ccccc1OCC(=O)O`, the molecule was called inactive in [1], in [2], in [4], in [5], in assay [7] and in [8]. For the same molecule, the Potency result in [3], in assay [6], in assay [9], in assay [13], in assay [14] and in assay [16] was “inactive” throughout. The Potency entry in assay [17] and in assay [18] was “inactive” throughout. The Potency in assay [15] was 79.6 µM (active).
Take `CO/N=C(\C(=O)O)c1csc(NC(=O)CCl)n1`: the outcome in assay [1], in [2], in assay [4], in assay [5], in assay [7] and in [8] was inactive. Further, the Potency result in [3], in [6], in [9], in [13], in assay [14] and in assay [15] was “inactive” each time. Further, the Potency result in [16] and in assay [18] was “inactive” in each case.
On to `CCCCCCCCCCCCCCCC(=O)OC`, for which the activation in assay [1] is 0.447% [at 15.8 µM]; in [3] it was 1.74% [at 11.8 µM]; in assay [9], 4.26% [at 19 µM]. Further, the activity, negative = inhibition in assay [2] is 0.477% [at 10.5 µM]. In addition, the activity change, negative = cytotoxicity in assay [4] is 0.375% [at 19 µM]; in [6] it was 3.95% [at 19 µM]; in assay [8] it was -1.7% [at 19 µM]. Also, in [5], the caspase activation is 1.29% [at 19 µM]. Also, in assay [7], the caspase-3/7 activation is 1.1% [at 19 µM]. For the same molecule, the activity change, negative = inhibition is 1.63% [at 23.6 µM] in assay [13]; -1.98% [at 23.6 µM] in [14]; 2.75% [at 23.6 µM] in [15]; -2.98% [at 23.6 µM] in assay [16]; -9.56% [at 15.8 µM] in [17].
For `CCCCCCC(=O)c1ccccc1`, the molecule was classed as inactive in [1], in assay [2], in [4], in assay [5], in [7] and in assay [8]. Also, the Potency entry in assay [3], in [6], in assay [9], in [13], in assay [14] and in [15] was “inactive” throughout. The Potency entry in assay [17] and in [18] was “inactive” throughout. Also, the Potency in assay [16] is 50.2 µM (active).
Regarding `CCCC(=O)CC`, the outcome in assay [1], in assay [2], in [4], in assay [5], in assay [7] and in assay [8] was inactive. The Potency entry in assay [3], in assay [6], in assay [9], in assay [13], in assay [15] and in assay [17] was “inactive” each time. Moreover, in assay [18], the Potency entry is “inactive”. Besides, the Potency was 41.2 µM (active) in assay [14] and 20.6 µM (active) in assay [16].
`CC(C)(C)OC(=O)c1ccccc1C(=O)O`: the result in assay [1], in [2], in [4], in assay [5], in [7] and in [8] was inactive. Besides, the Potency entry in [3], in assay [6], in assay [9], in [13], in assay [14] and in assay [16] was “inactive” in each case. Moreover, the Potency result in assay [18] is “inactive”.
As for `O=C1CC2(CCCC2)CC(=O)N1CCNCC1COc2ccccc2O1` (stereo not given), the molecule was classed as inactive in assay [1], in assay [2], in [4], in assay [5], in assay [7] and in assay [8]. Further, the Potency entry in assay [3], in assay [6], in assay [14] and in assay [15] was “inactive” throughout. Also, the results for the Potency in assay [9], in [13] and in assay [17] were 13.3 µM (active), 0.309 µM (active) and 19 µM (active), respectively.

(Values after PubChem BioAssay (Tox21).)
